From PubChem
Many of the other results were omitted from the sample, so hits are more common in it than they were.
Pf Dd2 growth: qHTS Primary assay for Inhibitors of Plasmodium falciparum Dd2 growth in vitro. actives 4.3% (n = 120,000). AID 1347417, 2020. Potency, µM (highest dose often 28.9 µM), without a hit: at the top dose activity, negative = inhibition, most hits filed as inhibitors. P. falciparum Dd2 growth, SYBR Green, 72 h; active means well fitted inhibition curve with a large enough effect;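 further: plate controls were DMSO vehicle for no effect and reference drug for full effect; nearly all actives have a fitted effect of over 65% in size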
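Readout: SYBR Green fluorescence, 485 nm excitation, 535 nm emission, after ~16 h lysis at 37C. Before that, Dd2-infected red cells (2.5% hematocrit) grew 72 h with compound, 29 uM top final concentration.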
Starred values were filed as active, the others as inactive; i = inactive; [ ] = another dose, or the depositor's remark. Potency means the concentration at half of the fitted maximal effect.

SMILES | Pf Dd2 growth
COc1ccc(NC(=O)[C@@H]2C[C@@H](c3ccc(F)cc3)N([S+](=O)([O-])c3ccccc3)C2)cn1 | -24%
CCOc1ccc(NCc2cccn2-c2nnc(N3CCC(C(=O)NC(C)c4ccccc4)CC3)s2)cc1 (stereo not given) | i
CC(C)Cn1nc2n(c1=O)CCN(S(=O)(=O)Cc1ccccc1)CC2 | 3%
O=C(NC1CCCCC1)O[C@@H]1CO[C@H]2[C@@H]1OC[C@@H]2n1nnnc1-c1ccc2c(c1)OCCO2 | -23%
CCOc1ccccc1C(=O)Nc1cccc(-c2nnc3n2CCCC3)c1 | 5µM*
CCN1C(=O)COC[C@@H]1[C@H](O)c1ccc(NC(=O)c2ccco2)cc1 | -22%[44.1 µM]
COCC[C@]1(O)CCN(C(=O)Nc2cccc(SC)c2)C[C@H]1C | -17%
COCCNC(=O)c1ccc(OC2CCN(CCC(C)c3ccc(C)o3)CC2)c(Cl)c1 (stereo not given) | 4.5µM*
O=C([C@H]1C[C@H](Oc2cccnc2)CN1C(=O)NCc1ccccc1)N1CCOCC1 | -13%
CN1C(=O)CCCCC1C(=O)NCc1ccccc1 (stereo not given) | 82%
Cc1nn(Cc2ccccc2)c(C)c1[C@@H]1C=C[C@@H](NC(=O)Nc2cccc(C#N)c2)C1 | i
CCc1nc2cc(N3CCC(C(=O)N4CCN(C)CC4)CC3)cnc2nc1CC | i
CCC(=O)N1C[C@@H]2CCCN3CCC[C@@H]([C@H]23)[C@H]1CCCC(=O)Nc1ccccc1 | -16%
CNc1cc(C2CC(NC(=O)COc3ccc(Cl)cc3C)C2)nc(N)n1 (stereo not given) | 7.9µM*
COC(=O)c1ccc2nc(C[C@@H]3C[C@@H](C(C)C)[C@H](CNC(=O)CCC(=O)O)C=C3C)[nH]c2c1 | i
COc1ccccc1NC(=O)Cn1c(N2CCC(C)CC2)nc(C)cc1=O | -5%
COc1ccc(-n2cc(C(=O)NCCc3ccc(C)cc3)c3ccccc3c2=O)cc1 | i
CC#CCn1cc2c3c(cccc31)[C@H](CC(C)C)N[C@H](C(=O)NCc1ccc(OC)cc1)C2 | -30%
COC(=O)[C@H](Cc1ccc(OC)cc1)NC(=O)[C@@H]1CN(C(=O)c2cccc(F)c2)CCN1C(=O)N1CCOCC1 | -17%
O=C1CC2CCN(Cc3c[nH]c4ccccc34)CC2CCN1 (stereo not given) | 8%[44.1 µM]
CN(C)C[C@@H]1CN(S(C)(=O)=O)C[C@H]1NC(=O)c1cc2ccccc2[nH]1 | 18%
COc1ccc(OCC(=O)NCC(c2ccc(Cl)cc2)N2CCCCC2)cc1 (stereo not given) | 7.9µM*
c1ccc(CN[C@H]2CO[C@H]3[C@@H]2OC[C@@H]3n2cc(CC3CCCCC3)nn2)cc1 | -4%[44.1 µM]
CCN(C)c1ccnc(N2CC[C@@H]3C[C@H](N4CCOCC4)CC[C@@]3(COC)C2)n1 | 8.9µM*
CC(C)C(=O)NCC(c1ccc2c(c1)OCO2)N1CCN(c2ccccc2)CC1 (stereo not given) | 7%
SMILES | Pf Dd2 growth
CCc1nc(-c2c3n(c(=O)n(Cc4cccc(C(F)(F)F)c4)c2=O)CCCC3)no1 | i
COCC(=O)N1CCCC(C(=O)N2CCC(C#N)(c3ccccc3)CC2)C1 (stereo not given) | -8%
O=C(NCCc1ccncc1)C1c2ccccc2C(=O)N(C2CCCCC2)C12CCCCC2 (stereo not given) | 10µM*
O=c1n(Cc2ccc(F)cc2Cl)nc2n1CCCCC2 | 14%
C[C@H]1CN(C(=O)C2CCCC2)C[C@@H]1c1nc(-c2ccccc2)no1 | i
O=C1COc2ccc(-c3cccc(OC(F)(F)F)c3)nc2CN1 | -16%[44.1 µM]
O=C(Cn1c(=O)oc2ccccc21)N1CCC2(CC1)NCCc1c2[nH]c2ccccc12 | 8.9µM*
CCN(CC)C(=O)C(NC(=O)c1ccc(C)cc1)C1CCN(C(=O)c2cccc(OC)c2)CC1 (stereo not given) | 4.5µM*
COC(=O)c1ccc(-c2nc(-c3ccc(OC)c(OC)c3)no2)cc1 | 59%
CCn1nccc1C(=O)N1C[C@@H](Oc2cccnc2)C[C@H]1C(=O)NC1CC1 | 34%
COc1ccc(-c2cn3c(n2)sc2cc(C(=O)NC4CCCCCC4)ccc23)cc1 | i
Cn1ccc2ccc(C(=O)Nc3ccc4c(c3)C(=O)N3CCC[C@H]3C(=O)N4)cc21 | -20%
COc1ccc(C(=O)Nc2ccc(-c3noc([C@@H]4CCCN4Cc4ccc(C(F)(F)F)cc4)n3)cn2)cc1 | i
O=C(c1ccccc1)N1CCc2nc(C3CC3)nc(-c3ccc(O)cc3)c2CC1 | -2%
O=C(C1CC(=O)N(c2n[nH]c3ccccc23)C1)N1CCC(c2noc3cc(F)ccc23)CC1 (stereo not given) | i
Cc1noc(-c2cccs2)c1C(=O)NCc1ccccc1Cl | -16%
COc1cccc(CN2C(=O)CCCCC2C(=O)NC2CCCCCC2)c1 (stereo not given) | 8.9µM*
Cc1ccc(NC(=O)C2CCN(C(=O)c3ncn4c3COC(c3ccc(F)cc3)C4)CC2)cc1C (stereo not given) | i
O=C1Nc2ccc(-c3ccccc3)cc2C(=O)N2CCN(C(=O)c3cccnc3)C[C@H]12 | -25%[44.1 µM]
